Compound activity from PubChem.
Mdm2-MdmX inh – disrupts the human Mdm2-MdmX interaction | SaOS-2 split-luciferase Mdm2/MdmX complementation, luminescence | AID 485346 | 3% of 330,000 active | O15151+Q00987 | inhibition, % at 8 µM;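 active = inhibition of at least 50% at 8 µM in the primary screen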
Target sequence (O15151 whole entry, looked up): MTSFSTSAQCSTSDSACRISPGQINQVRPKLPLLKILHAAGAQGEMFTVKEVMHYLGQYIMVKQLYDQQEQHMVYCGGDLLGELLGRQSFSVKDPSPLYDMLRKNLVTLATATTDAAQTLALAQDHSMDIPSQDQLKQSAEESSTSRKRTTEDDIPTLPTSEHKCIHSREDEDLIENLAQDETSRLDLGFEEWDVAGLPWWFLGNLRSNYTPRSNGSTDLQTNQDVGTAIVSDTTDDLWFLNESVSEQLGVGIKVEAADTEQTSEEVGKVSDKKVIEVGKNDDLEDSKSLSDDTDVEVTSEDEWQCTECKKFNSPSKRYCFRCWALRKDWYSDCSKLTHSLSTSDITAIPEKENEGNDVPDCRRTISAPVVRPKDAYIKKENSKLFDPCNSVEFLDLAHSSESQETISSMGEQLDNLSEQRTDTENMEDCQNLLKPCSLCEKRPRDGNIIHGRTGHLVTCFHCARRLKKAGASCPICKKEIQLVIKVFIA
Target sequence (Q00987 whole entry, looked up): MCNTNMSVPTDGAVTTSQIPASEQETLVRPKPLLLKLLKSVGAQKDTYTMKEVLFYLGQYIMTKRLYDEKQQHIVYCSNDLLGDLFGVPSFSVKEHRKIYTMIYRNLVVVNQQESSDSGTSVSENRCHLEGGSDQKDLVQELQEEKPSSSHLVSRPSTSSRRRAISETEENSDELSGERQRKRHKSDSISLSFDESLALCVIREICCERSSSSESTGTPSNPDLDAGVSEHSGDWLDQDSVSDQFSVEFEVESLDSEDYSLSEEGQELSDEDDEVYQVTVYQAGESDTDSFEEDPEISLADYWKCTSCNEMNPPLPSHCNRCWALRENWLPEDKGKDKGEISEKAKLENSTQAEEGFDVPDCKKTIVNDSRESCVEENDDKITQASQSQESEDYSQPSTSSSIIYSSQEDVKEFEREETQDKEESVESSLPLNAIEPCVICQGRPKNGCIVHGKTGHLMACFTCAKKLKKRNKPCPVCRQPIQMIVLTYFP
Beta cell apopt – beta cell apoptosis inhibition. protection from apoptosis, % (concentration not given with the values). INS-1E cytokine-induced death, ATP luminescence, 48 h; percent of positive-control rescue, neutral wells zero. 0.8% of 300,000 active;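 active = Every replicate reaches about 75%, or at least half do and their mean reaches it too, limit read from the data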;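 note: 0% = cytokine-treated negative control wells and 100% = positive control rescue; higher means more ATP so stronger rescue from cytokine killing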
Gli-Sufu block – Gli-Sufu pathway antagonism. Sufu-KO-LIGHT fibroblasts, Gli luciferase reporter luminescence. inhibition, % at 5 µM. 0.74% of 340,000 active. AID 588413;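 active = inhibition above about 55%, limit read from the data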;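 note: 0% = DMSO-treated cells and 100% = wells with medium but no cells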
PAX8 reporter – PAX8 transcriptional activity inhibition. RMG-I TPO-luciferase reporter, SteadyGlo, 24 h. 1.2% of 360,000 active. inhibition, % at 12.6 µM;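 active = mean replicate inhibition at least 60% with every replicate also reaching 60%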;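 note: luciferase light reporting Pax8 driven TPO promoter activity; plate controls were median of neutral control wells for no effect and mitoxantrone controls for full effect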
Shn3 3UTR inh – Schnurri-3 reporter inhibition in Clone20 osteoblasts; 0.52% of 360,000 active; Clone20 osteoblast Shn3 3'UTR firefly luciferase, 24 h; inhibition, % at 12.5 µM;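 active = mean inhibition of at least 75% with every replicate also reaching 75%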;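 note: 0% = median of neutral control wells and 100% = pilot-screen positive control compound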
CSC inhib – blocks cancer stem cells; cancer stem cell-like cells viability, luminescence; inhibition, % at 7.5 µM; 1.1% of 300,000 active; in the data active = inhibition above about 75%; tested in HMLE shEcad cells
Mdm2 MdmX conf – confirmation of human Mdm2/MdmX interaction inhibitors; inhibition, % at 8 µM; shares compounds with Mdm2-MdmX inh; Mdm2-MdmX binding, luminescent assay; 55% of 10,000 active; in the data active = inhibition above about 40%
Full FLuc ctr – inhibits full-length luciferase, flagging false Mdm2/MdmX hits; SaOS-2 full-length luciferase counterscreen, luminescence; 77% of 6,200 active; inhibition, % at 8 µM; shares compounds with Mdm2-MdmX inh;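 active = mean inhibition at 8 µM reaching about 37%, which flags the compound as non-specific, limit read from the data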;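 note: p53-null SaOS-2 cells with luciferase driven by a doxycycline-inducible promoter; compound on cells about two nights before reading with doxycycline added after day one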
Active calls of the source: *; · = no result given. Shown are actives, neighbours in structure and some others; about 4% of the full set was active somewhere.

SMILES	Mdm2-MdmX inh	Beta cell apopt	Gli-Sufu block	PAX8 reporter	Shn3 3UTR inh	CSC inhib	Mdm2 MdmX conf	others
CC(=O)N(c1ccccc1Cl)S(=O)(=O)c1ccc(Cl)cc1	-7.1	2.4	-1.8	12.8	0.0	-7.6	·
N/C(=N\OC(=O)c1ccc(Cl)c([N+](=O)[O-])c1)c1ccccc1	64.9*	3.8	19.5	10.4	-72.7	28.4	28.9
Cc1noc(C)c1NC(=O)N(C)C[C@H]1Oc2ccc(NC(=O)NC(C)C)cc2CC(=O)N([C@@H](C)CO)C[C@@H]1C	·	·	·	-55.4	·	·	·
COc1ccc(N2CCN(Cc3cc(=O)oc4cc(-c5ccccc5)c(O)cc34)CC2)cc1	88.9*	34.5	1.1	·	17.5	-5.9	59.0*	Full FLuc ctr=22.3
COCC(=O)Nc1ccc2c(c1)C(=O)N(C)[C@H]1CC[C@@H](CC(=O)NCCc3ccncc3)O[C@H]1CO2	·	·	·	3.3	·	·	·
C[C@@H](NC(=O)C[C@@H]1C[C@H]2c3cc(NC(=O)C4CCOCC4)ccc3O[C@H]2[C@H](CO)O1)c1ccccc1	·	·	·	-17.1	·	·	·
O=C(C[C@@H]1CC[C@H](NC(=O)Nc2ccc(C(F)(F)F)cc2)[C@@H](CO)O1)NCc1cccc(F)c1	·	·	·	20.3	·	·	·
COC(=O)c1ccc(C(C(=O)NCc2ccccc2)N(Cc2cccs2)C(=O)c2cnccn2)cc1 (stereo unspecified)	13.6	-2.6	-28.5	·	7.5	-4.7	·
CCCCCCCn1c(=N)n(CC(=O)c2ccco2)c2ccccc21	63.1*	23.1	11.6	28.8	63.7	-2.4	16.1
N#Cc1ccc(NC(=O)Nc2cccc(C#N)c2)cc1	·	20.7	0.7	0.6	12.2	22.5	·
Brc1ccc(-c2nnc3ccc(N4CCN(c5ccccc5)CC4)nn23)cc1	100.0*	-5.5	-4.5	·	8.9	-2.4	44.8*	Full FLuc ctr=76.8*
C[C@@H]1CN([C@H](C)CO)C(=O)c2cccc(NC(=O)Nc3ccccc3)c2O[C@@H]1CN(C)Cc1ccc(C(=O)Nc2ccccc2N)cc1	·	·	·	46.0	·	·	·
CC(C)NC(=O)N(C)C[C@@H]1OCCCC[C@H](C)Oc2ccc(NS(=O)(=O)c3ccccc3)cc2C(=O)N([C@@H](C)CO)C[C@@H]1C	·	·	·	18.0	·	·	·
Cc1ccnc(NC(=O)CCCc2c[nH]c3ccccc23)c1	67.8*	·	-6.9	12.1	-15.0	-14.7	35.8
Cc1ccc[n+](CC(=O)/C=C2\N(C)c3ccccc3C2(C)C)c1	-14.6	68.0	11.7	38.9	-17.0	31.0	·
Cc1ccc(-c2nnc3n2N=C(c2ccc(Br)cc2)CS3)cc1	14.3	6.1	-7.3	23.7	15.3	15.0	·
O=C(c1ccc(F)cc1)N1CCCCN2[C@H](CO)[C@H](c3ccc(-c4ccc(F)cc4)cc3)[C@H]2C1	·	·	·	21.5	·	·	·
COCC(=O)Nc1ccc2c(c1)OC[C@H](C)N(Cc1cc(F)ccc1F)C[C@@H](C)[C@H](OC)CN(C)C2=O	·	·	·	-2.8	·	·	·
COc1ccc(S(=O)(=O)N[C@H]2CC[C@@H](CC(=O)N3CCc4ccccc4C3)O[C@@H]2CO)cc1	·	·	·	27.4	·	·	·
CCN(CC)S(=O)(=O)c1ccc(N2CCOCC2)c(NC(=O)c2cccc3ccccc23)c1	16.7	3.0	14.4	16.1	17.4	2.5	·
C[C@@H]1CN([C@@H](C)CO)C(=O)c2ccccc2-c2ccccc2CO[C@H]1CN(C)S(=O)(=O)c1ccccc1F	·	·	·	-19.5	·	·	·
COc1ccccc1NC(=O)c1oc2ccccc2c1NC(=O)c1cc(OC)c(OC)c(OC)c1	70.5*	8.9	13.8	·	27.6	61.1	62.1*	Full FLuc ctr=54.0*
Cc1c([N+](=O)[O-])cc(N2C(=O)C=CC2=O)cc1[N+](=O)[O-]	·	·	0.0	·	20.6	·	·
COc1cc([N+](=O)[O-])cc(/C=N/NC(=O)c2cncc(Br)c2)c1O	30.5	-3.4	5.9	34.3	·	2.7	·
C[C@@H]1CCCCO[C@@H](CN(C)Cc2ccccc2)[C@@H](C)CN([C@@H](C)CO)C(=O)c2cc(NC(=O)Nc3ccccc3)ccc2O1	·	·	·	6.9	·	·	·
SMILES	Mdm2-MdmX inh	Beta cell apopt	Gli-Sufu block	PAX8 reporter	Shn3 3UTR inh	CSC inhib	Mdm2 MdmX conf	others
C(=N\Nc1nncc2ccccc12)/c1ccccn1	79.4*	97.9*	36.0	-62.0	67.6	-2.4	78.7*	Full FLuc ctr=29.9
CC(=O)c1ccc(NC(=O)c2cc(CC(C)C)nc3ccccc23)cc1	57.7*	-0.3	·	5.3	1.9	-2.9	65.8*	Full FLuc ctr=33.6
COc1ccc2c(c1)O[C@H](c1ccc3c(c1)OCO3)[C@@H](OC(=O)N[C@H](C)C1CCCCC1)C2=O	59.4*	43.5	·	·	·	18.8	25.8
O=C(NCCCN1CCOCC1)c1ccc(Br)cc1	-22.6	·	-8.8	·	-26.3	11.1	·
O=C(O)CSc1cc(NS(=O)(=O)c2ccc(Cl)cc2)c2ccccc2c1O	·	8.6	6.0	22.5	9.6	33.9	·
C[C@H]1CN([C@@H](C)CO)C(=O)c2cccc(NS(=O)(=O)c3cccs3)c2O[C@H]1CN(C)S(=O)(=O)c1ccc(F)cc1	·	·	·	-6.9	·	·	·
Cc1cc(C)n(-c2nnc3n2N=C(c2c[nH]c4ccccc24)CS3)n1	55.6*	-4.6	-18.9	·	19.0	43.1	45.7*	Full FLuc ctr=50.0*
CCN1[C@H](C(=O)NCC(F)(F)F)[C@@H](CO)[C@@H]2Cn3c(ccc(-c4ccccc4)c3=O)[C@@H]21	·	·	·	-1.9	·	·	·
Cc1ccc(S(=O)(=O)N(C)C[C@H]2Oc3ccc(NC(=O)CCCN(C)C)cc3CC(=O)N([C@H](C)CO)C[C@H]2C)cc1	·	·	·	-0.9	·	·	·
C[C@H]1CN([C@@H](C)CO)C(=O)c2cccc(NC(=O)c3cnccn3)c2O[C@@H]1CN(C)Cc1ccc(-c2ccccc2)cc1	·	·	·	8.5	·	·	·
CCN1CCN(Cc2ccc(NC(=O)c3cc(NC(=O)c4nccnc4N)cc(OC)c3)cc2C(F)(F)F)CC1	36.9	-11.8	-0.7	-12.7	-38.5	-15.9	·
CC1(C)N=C(N)N=C(N)N1c1ccc(Oc2ccc(Cl)cc2)c(Cl)c1	67.1*	2.2	64.9*	60.3*	45.7	89.3*	50.0*	Full FLuc ctr=87.8*
Cc1cccc(NC(=O)CSc2nnc(-c3cc(C)n(-c4ccccc4)c3C)o2)c1C	21.7	-4.6	22.9	·	3.6	45.2	·
O=C(CCN1C(=O)/C(=C/c2ccccc2)SC1=S)N[C@@H](CO)Cc1ccccc1	89.0*	-58.1	-1.9	43.3	-49.7	34.0	71.5*	Full FLuc ctr=49.8*
CC(C)(C)OC(=O)NCCCCCNC(=O)c1nc[nH]c1C(=O)NCC(=O)OCc1ccccc1	65.6*	-3.2	-1.2	10.4	29.5	9.1	45.5*	Full FLuc ctr=50.2*
CCOC(=O)/C(=C\c1cccc(O)c1)c1nc2sc(C)c(C)c2c(=O)[nH]1	82.0*	-26.8	-4.2	15.6	36.2	59.7	34.5	Full FLuc ctr=27.0
O=C(CSc1nnc(-c2cccs2)n1-c1ccccc1)Nc1ccccc1	69.5*	-4.4	-2.7	·	8.3	-20.7	7.5
Cc1ccnc(N2C(=O)c3cccc4c([N+](=O)[O-])ccc(c34)C2=O)c1	100.3*	18.1	7.7	·	47.3	121.1*	6.0
CC(C)c1ccccc1NC(=O)COC(=O)c1c2c(nc3ccccc13)CCN(Cc1ccccc1)C2	53.0*	0.4	28.4	31.6	16.9	10.5	33.2
